Screening data as filed in PubChem.
TDP1 cell noCPT – qHTS for Inhibitors of human tyrosyl-DNA phosphodiesterase 1 (TDP1): qHTS in cells in absence of CPT. DT40 Tdp1-/- hTDP1 cells, no CPT, ATP luminescence, 48 h. Potency, µM (top dose mostly 46.2 µM), inactives show top-dose activity change, negative = growth inhibition, most hits filed as inhibitors. hit rate 15% among 420,000. AID 686978, 2013; also: potency is read from the fitted curve at half-maximal effect; nearly all actives have a fitted effect of over 55% in size
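Luminescent ATP content (CellTiter-Glo) served as the growth readout. Knockout chicken DT40 cells expressing human TDP1 were exposed to compounds without camptothecin for a minimum 48 hr at 37 °C.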
CtBP-E1A inh – blocks the CtBP interaction with E1A; hit rate 0.49% among 340,000; AID 651724; AlphaScreen GST-E1A/His-CtBP binding, 1536-well; stronger effect = lower value; activity change, % (concentration not given with the values); in the data active = activity change below about -65%; inconclusive = mostly about -30% to -63%
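In 5 uL wells, 23 nL compound meets equimolar GST-E1A and His-CtBP (5X stock 125 nM each) for 2 h, 37 °C. Beads (5X, 50 ug/mL) then 1 h, 37 °C, dark.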
TDP1 inh – inhibitors of human tyrosyl-DNA phosphodiesterase TDP1. Q9NUW8. recombinant TDP1, AlphaScreen DNA substrate cleavage. Potency, µM (doses to about 130 µM), inactives show top-dose activity change, negative = inhibition, actives largely listed as inhibitors. hit rate 0.28% among 350,000. AID 485290; also: potency is read from the fitted curve at half-maximal effect; nearly all actives have a fitted effect of over 40% in size
Target sequence (Q9NUW8 whole entry, looked up): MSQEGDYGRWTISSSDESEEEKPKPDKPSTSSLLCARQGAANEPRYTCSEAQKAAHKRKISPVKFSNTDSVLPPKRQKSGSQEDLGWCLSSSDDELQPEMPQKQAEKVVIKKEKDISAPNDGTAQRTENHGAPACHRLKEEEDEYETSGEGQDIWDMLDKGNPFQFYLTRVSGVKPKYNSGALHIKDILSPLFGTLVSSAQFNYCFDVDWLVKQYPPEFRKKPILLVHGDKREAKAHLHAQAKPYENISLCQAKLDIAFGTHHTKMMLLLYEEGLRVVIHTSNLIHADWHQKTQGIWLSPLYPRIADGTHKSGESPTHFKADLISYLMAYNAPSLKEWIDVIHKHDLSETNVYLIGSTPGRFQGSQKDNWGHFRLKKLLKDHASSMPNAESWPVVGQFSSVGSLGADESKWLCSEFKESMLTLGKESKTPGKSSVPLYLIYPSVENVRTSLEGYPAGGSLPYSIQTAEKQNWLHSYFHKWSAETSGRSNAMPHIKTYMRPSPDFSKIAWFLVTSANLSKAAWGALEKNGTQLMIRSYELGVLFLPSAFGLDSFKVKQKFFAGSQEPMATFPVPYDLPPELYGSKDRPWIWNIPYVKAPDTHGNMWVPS
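Enzyme-compound mixtures sat 15 min at room temperature, followed by a 5 min reaction with 15 nM final substrate and 10 min with AlphaScreen beads. Recombinant human Tdp1 was used at 1 nM final.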
TDP1 cell CPT – growth inhibition of DT40 Tdp1-/-;hTDP1 cells with camptothecin (screen for TDP1 inhibitors); Potency, µM (top dose mostly 46.2 µM), inactives show at the highest dose activity change, negative = growth inhibition, usual class: inhibitors; chicken DT40 Tdp1-/-;hTDP1 cells + 20 nM CPT, ATP luminescence, 48 h; hit rate 12% among 420,000; AID 686979; also: potency is read from the fitted curve at half-maximal effect; nearly all actives have a fitted effect of over 55% in size
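Chicken DT40 Tdp1-/- cells complemented with human TDP1, 400 cells/well, exposed to compounds plus 20 nM camptothecin for at least 48 h at 37 C; viability read as ATP content by CellTiter-Glo luminescence.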
IL-1B inflam inh – inhibitors of inflammasome signaling (IL-1 beta secretion); THP-1 LPS/ATP IL-1B secretion, AlphaLISA, 16 h; stronger effect = lower value; activity change, % at 57.5 µM; hit rate 4.7% among 360,000; AID 743279; in the data active = activity change below about -50%; inconclusive = mostly about -30% to -49%
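Secreted IL-1B measured by AlphaLISA bead assay after 16 h compound exposure of THP-1 cells; compounds (final up to 57.5 uM) added 1 h before LPS (250 ng/mL) and ATP (1.25 mM) stimulation; lower signal means less secretion.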
Six1-Eya2 blk – Six1/Eya2 interaction inhibition; Q15475+O00167; AlphaScreen GST-Six1/His-Eya2 binding, biochemical; stronger effect = lower value; activity change, % (no concentration beside the values); hit rate 0.56% among 360,000; AID 651725; in the data active = activity change below about -65%; inconclusive = mostly about -30% to -63%
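GST-Six1 + His-Eya2 (5X stock: 250/500 nM); Tris pH 8.0, 300 mM NaCl, 0.05% BSA, 0.02% Tween 20; GSH donor/Ni acceptor beads; 1 h 37 °C dark; AlphaScreen readout.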
Numbers without * were called inactive; ? = inconclusive; nt = no result given; [ ] = remark or other dose. Compounds with a hit are over-represented: about 18% of the library has one in this group of screens. Unless noted, calls follow the shape of the dose curve; as a rule, active = well fitted curve in the direction sought with a large enough effect; inconclusive = small, poorly fitted or top-dose-only effect, or another doubt; inactive = no such curve, though single readings can be large; an effect the other way counts as inactive or inconclusive. % is scaled to controls: 0 for no effect and ±100 for the full control effect.

SMILES | TDP1 cell noCPT | CtBP-E1A inh | TDP1 inh | TDP1 cell CPT | IL-1B inflam inh | Six1-Eya2 blk
Cc1ccccc1S(=O)(=O)N1CCN(c2ccc3c(c2)C2CC3CCN2C(=O)OCc2ccccc2)CC1 (centres undefined) | 16µM* | -22 | nt | ? | 1 | -19
O=C1C(=Cc2cn(-c3ccccc3)nc2-c2ccc(OCc3ccccc3)cc2)SC(=S)N1CCS(=O)(=O)O | ? | -19 | nt | 29µM* | 34 | -74*
CCCn1c(SCC(=O)Nc2cccc(C)n2)nc2c1c(=O)n(C)c(=O)n2C | ? | nt | -5% | 18µM* | 22 | 0
CCCCN(CC)C(=O)C1CCCN(c2ncnc3onc(C)c23)C1 (centres undefined) | 21µM* | nt | 6% | 18µM* | nt | nt
CCC(CC)C(=O)NCc1ccc2c(c1)cc(C)n2C | ? | 42 | 1% | 10µM* | 17 | 18
CCOC(=O)CN(C(=O)CSc1nnc(CNc2ccc(C)cc2C)o1)c1ccccc1 | -20% | -10 | 4% | ? | -3 | -5
COc1ccc(NC(=O)Nc2cccc3c2O[C@H](CN(C)S(=O)(=O)c2c(C)noc2C)[C@@H](C)CN([C@H](C)CO)C3=O)cc1 | -25% | 0 | 1% | -1% | -4 | 6
CCN(CC)C(=O)C1CCN(S(=O)(=O)c2cccc3nonc23)CC1 | -7% | 23 | 5% | -14% | 9 | -1
CC(C)CNc1ncnc2c1sc1nc(N3CCOCC3)c3c(c12)CC(C)(C)OC3 | 10µM* | 1 | 2% | ? | -29 | 2
COc1ccc(/C=C2\N=C3CCCCCN3C2=O)cc1 | -5% | 1 | 2% | 5% | -9 | 10
O=C(O)c1cc(-c2ccc(Cl)c(Cl)c2)n(-c2ccccc2)n1 | -17% | 0 | nt | 1% | 22 | 14
COCc1ccc(C(=O)Nc2cccc(S(=O)(=O)N(C)c3ccccc3)c2)cc1 | 18µM* | -1 | 1% | 18µM* | -13 | -2
Cn1c(SCC(=O)NNC(=O)Cc2ccccc2)nc2ccccc2c1=O | 13µM* | nt | -2% | 21µM* | -11 | -20
N#Cc1ccc(C(=O)OCC(=O)N2CCCCCC2)cc1 | 3% | -22 | -2%[0.505 µM] | 4% | 0 | 4
S=C(NCc1ccc(Cl)cc1)NCc1ccccn1 | 24% | -5 | 6% | -21% | 8 | -3
Cc1c(NC(=O)c2cc([N+](=O)[O-])ccc2N2CCOCC2)cccc1-c1nc2ccccc2o1 | 26µM* | nt | -3% | ? | nt | nt
O=C(CN1C(=O)c2ccccc2C1=O)OCC(=O)c1ccc(F)cc1 | 5% | 2 | 1% | 13% | 8 | 5
CC(=O)Nc1ccc(S(=O)(=O)NCC2CCCO2)cc1 (centres undefined) | -7% | -2 | nt | -7% | 1 | 11
CCOCCn1cnc2sc(C(=O)NCCCN3CCOCC3)c(C)c2c1=O | 15% | 2 | 2% | 4% | -6 | -7
COc1ccc(Nc2cc(C)c3ccc(O)cc3n2)cc1 | 16µM* | nt | 5% | 23µM* | -50* | -2
O=S(=O)(Nc1ccc(N=Nc2ccc(O)c3ccccc23)cc1)c1ccccc1 | ? | ? | 6% | ? | -60* | ?
C=C(C)[C@@H]1CC=C(CN2CCC(N3CCC(C(=O)N4CCCC4)CC3)CC2)CC1 | 21µM* | 8 | 5% | 21µM* | -62* | 3
